JMJD2A Tudor – blocks the human JMJD2A Tudor domain; O75164; AlphaScreen JMJD2A-Tudor / H3K4me3 peptide binding; Potency, µM (series often up to 114 µM), for inactives: at the highest dose activity change, negative = inhibition, usual class: inhibitors; 390,000 tested, 4.4% active; AID 504339; note: % is set by controls: 0 for no effect and ±100 for the full control effect; nearly all actives have a fitted effect of over 50% in size
Sfp inh – blocks B. subtilis Sfp PPTase activity; Q9F4F7; Biochemical Sfp PPTase activity, qHTS; Potency, µM, inactives show largest response in the series, negative = inhibition, most hits filed as inhibitors; 310,000 tested, 3.5% active;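 note: the enzyme is Sfp with the accession as filed and its product quenches rhodamine fluorescence; 0% = enzyme reaction without inhibitor and -100% = no enzyme wells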
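With Hepes-Na pH 7.6 buffer containing 10 mM MgCl2, Sfp (15 nM) modified BHQ-2-YbbR (12.5 uM) using rhodamine-CoA (5 uM). Two reads 30 minutes apart at 525/598 nm yielded each well's rate.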
HP1b chromo inh – blocks HP1-beta chromodomain binding to methylated histone tails; P83916; AlphaScreen HP1-beta / biotin-H3K9me3 peptide binding; Potency, µM (doses to about 114 µM), without a hit: top-dose activity change, negative = inhibition, most hits filed as inhibitors; 390,000 tested, 0.56% active; AID 540317; note: nearly all actives have a fitted effect of over 70% in size
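HP1-beta protein (50 nM final) preincubated 30 min at room temperature with biotinylated H3(1-18)K9me3 peptide (50 nM) in PBS pH 7.4, 0.01% Tween-20, then compound added for 30 min. AlphaScreen streptavidin donor/nickel chelate acceptor beads (10 ug/mL final), 30 min dark, luminescence read.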
TDP1 inh – inhibitors of human tyrosyl-DNA phosphodiesterase TDP1 | Q9NUW8 | recombinant TDP1, AlphaScreen DNA substrate cleavage | Potency, µM (titrated, usually from 130 µM), inactives show at the highest dose activity change, negative = inhibition, most hits filed as inhibitors | 350,000 tested, 0.28% active; note: % is set by controls: 0 for no effect and ±100 for the full control effect; nearly all actives have a fitted effect of over 40% in size
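Enzyme-compound mixtures sat 15 min at room temperature, followed by a 5 min reaction with 15 nM final substrate and 10 min with AlphaScreen beads. Recombinant human Tdp1 was used at 1 nM final.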
G9a block – inhibitors of human histone lysine methyltransferase G9a; Q96KQ7; G9a H3K9 monomethylation, AlphaScreen, 2 h; Potency, µM (top dose mostly 102 µM), inactives show at the highest dose activity, negative = inhibition, most hits filed as inhibitors; 350,000 tested, 8.8% active; AID 504332; note: % is set by controls: 0 for no effect and ±100 for the full control effect; nearly all actives have a fitted effect of over 75% in size
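G9a (20 nM) was preincubated 15 min with compound, then reacted 2 h at room temperature with 500 nM biotin-H3K9 peptide and 20 µM SAM. Monomethyl-H3K9 detected by AlphaScreen using anti-H3K9me1 antibody.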
BAZ2B inh – blocks human BAZ2B | Q9UIF8 | AlphaScreen BAZ2B-H3K14Ac peptide displacement | Potency, µM (titrated, usually from 114 µM), without a hit: at the highest dose activity change, negative = inhibition, usual class: inhibitors | 360,000 tested, 4.4% active | AID 504333; note: % is set by controls: 0 for no effect and ±100 for the full control effect; nearly all actives have a fitted effect of over 60% in size
Target sequence (Q9UIF8 whole entry, looked up): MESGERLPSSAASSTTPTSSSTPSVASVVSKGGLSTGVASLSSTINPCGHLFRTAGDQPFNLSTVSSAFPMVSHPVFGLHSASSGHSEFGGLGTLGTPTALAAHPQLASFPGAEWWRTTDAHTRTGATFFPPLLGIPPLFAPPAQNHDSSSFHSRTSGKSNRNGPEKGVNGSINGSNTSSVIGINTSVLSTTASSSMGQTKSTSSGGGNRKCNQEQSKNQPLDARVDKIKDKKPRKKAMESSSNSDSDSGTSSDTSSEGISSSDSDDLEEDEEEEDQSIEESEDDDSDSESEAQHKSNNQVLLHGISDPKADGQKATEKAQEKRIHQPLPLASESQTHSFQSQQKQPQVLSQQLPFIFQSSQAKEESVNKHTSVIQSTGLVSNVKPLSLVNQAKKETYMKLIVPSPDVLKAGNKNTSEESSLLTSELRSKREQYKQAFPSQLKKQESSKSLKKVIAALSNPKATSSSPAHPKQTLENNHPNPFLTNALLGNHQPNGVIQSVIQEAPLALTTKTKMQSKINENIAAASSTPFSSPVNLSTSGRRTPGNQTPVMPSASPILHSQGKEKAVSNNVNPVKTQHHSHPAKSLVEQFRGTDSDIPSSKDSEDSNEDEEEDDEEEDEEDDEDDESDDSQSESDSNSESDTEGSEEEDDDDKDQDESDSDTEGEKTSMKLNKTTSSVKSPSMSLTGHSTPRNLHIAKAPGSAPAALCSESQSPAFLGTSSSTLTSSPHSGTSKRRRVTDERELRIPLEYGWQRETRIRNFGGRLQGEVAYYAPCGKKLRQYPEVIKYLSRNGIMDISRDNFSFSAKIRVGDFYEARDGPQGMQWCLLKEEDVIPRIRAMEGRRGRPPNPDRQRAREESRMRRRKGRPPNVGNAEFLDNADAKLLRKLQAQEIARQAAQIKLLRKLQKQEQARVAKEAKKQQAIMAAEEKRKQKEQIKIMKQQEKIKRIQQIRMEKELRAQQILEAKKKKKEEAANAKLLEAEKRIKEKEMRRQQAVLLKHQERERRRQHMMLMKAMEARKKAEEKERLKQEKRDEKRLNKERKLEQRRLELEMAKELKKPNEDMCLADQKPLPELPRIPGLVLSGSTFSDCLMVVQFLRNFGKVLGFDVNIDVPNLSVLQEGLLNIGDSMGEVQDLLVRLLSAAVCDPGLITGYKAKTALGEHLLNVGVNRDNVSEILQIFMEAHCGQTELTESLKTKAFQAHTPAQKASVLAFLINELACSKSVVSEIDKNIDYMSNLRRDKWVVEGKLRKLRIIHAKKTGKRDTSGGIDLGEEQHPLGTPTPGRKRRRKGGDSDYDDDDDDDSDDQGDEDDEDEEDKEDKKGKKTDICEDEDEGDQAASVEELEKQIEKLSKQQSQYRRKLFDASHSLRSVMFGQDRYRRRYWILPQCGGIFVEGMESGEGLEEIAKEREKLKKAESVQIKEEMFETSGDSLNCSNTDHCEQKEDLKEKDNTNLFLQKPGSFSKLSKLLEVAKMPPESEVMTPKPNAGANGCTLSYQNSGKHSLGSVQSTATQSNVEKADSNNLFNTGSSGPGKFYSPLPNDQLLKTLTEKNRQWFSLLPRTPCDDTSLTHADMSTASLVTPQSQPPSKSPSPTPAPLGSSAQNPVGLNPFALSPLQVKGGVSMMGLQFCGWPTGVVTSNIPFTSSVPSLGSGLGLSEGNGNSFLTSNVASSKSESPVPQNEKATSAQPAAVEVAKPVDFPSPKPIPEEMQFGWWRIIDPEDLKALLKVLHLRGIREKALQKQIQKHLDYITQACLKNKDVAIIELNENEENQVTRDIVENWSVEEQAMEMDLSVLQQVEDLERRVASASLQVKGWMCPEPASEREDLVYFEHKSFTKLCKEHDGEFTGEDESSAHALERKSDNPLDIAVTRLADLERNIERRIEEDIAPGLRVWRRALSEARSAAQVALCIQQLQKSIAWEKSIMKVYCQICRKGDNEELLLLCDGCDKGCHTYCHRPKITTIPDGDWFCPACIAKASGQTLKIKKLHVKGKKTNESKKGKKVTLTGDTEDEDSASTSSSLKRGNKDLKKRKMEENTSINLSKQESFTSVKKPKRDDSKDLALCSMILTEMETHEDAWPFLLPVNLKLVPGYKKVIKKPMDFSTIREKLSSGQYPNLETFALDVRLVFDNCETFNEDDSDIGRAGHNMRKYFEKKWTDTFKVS
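AlphaScreen luminescence quantifies BAZ2B engagement of H3K14Ac peptide; the protein and biotinylated peptide are both at 50 nM final, buffer PBS pH 7.4 with 0.01% Tween-20, all steps at room temperature.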
Starred values were filed as active, the others as inactive; ? = inconclusive; . = not tested or not shown; ! = not confirmed by another sample; [ ] = another dose, or the depositor's remark. In the library only some 12% were active in any assay of this set; here they are far more common. Calls come from the whole dose curve; as a rule, active = well fitted curve in the direction sought with a large enough effect; inconclusive = small, poorly fitted or top-dose-only effect, or another doubt; inactive = no such curve, though single readings can be large; an effect the other way counts as inactive or inconclusive. Potency is the fitted concentration of half-maximal effect.

SMILES	JMJD2A Tudor	Sfp inh	HP1b chromo inh	TDP1 inh	G9a block	BAZ2B inh
CC(C)CC(=O)NC(=S)Nc1ccc(CN2CCOCC2)cc1	-2%	14%	33%	4%	.	-5%
Cc1ccc(O)c(CNc2cccc3cccnc23)c1	?	?	?	9%	.	32µM*
COc1ccc(-c2nc3ccccc3c(=O)n2Cc2ccc(CNC(=O)CO)cc2)cc1COc1ccc(NC(C)=O)cc1	79µM*	.	.	79µM*	.	.
COc1ccc(CC(=O)NCc2n[nH]c(=S)n2-c2cccc(C)c2)cc1	7.9µM*	12%	35%	8%	11µM*	3%
CC[n+]1c(/C=C/c2cc([N+](=O)[O-])ccc2O)ccc2ccccc21	?	4%	2%	.	.	?
O=C(CSc1ncc(-c2ccccc2)n1CC1CCCO1)N1CCCCC1 (centres undefined)	-3%	-7%	28%	6%	-33%	19%
COc1cc2c(cc1OC)CN(Cc1cc(=O)oc3cc(C)c(Cl)cc13)CC2	-15%	-12%	30%	8%	10µM*	-9%
Cc1nc(-c2ccc(S(=O)(=O)Nc3ccc(Cl)c(C(F)(F)F)c3)cc2)co1	-24%	.	14%[57 µM]	8%	8%[59 µM]	-4%
NC(=S)N/N=C/c1c[nH]c2ccc(OCc3ccccc3)cc12	?	32µM*	-19%	11%	40µM*	35µM*
CCN1CCN(c2ncc3c(n2)CCN(Cc2cc(Br)cs2)C3)CC1	79µM*	.	4%	4%	22µM*	50µM*
Cc1ccc(COc2ccccc2C(=S)N2CCCC2)cc1	7%	25µM*	-12%	3%	13µM*	-26%
FC(F)(F)c1cccc(NC(=S)NC(c2ccccc2)c2ccccc2)c1	15%	45%	70%	-3%	49%[59 µM]	6%
O=C(NCCc1ccccc1)C(=O)NCC(c1cccnc1)N1CCN(c2ccccc2)CC1 (centres undefined)	-10%	.	19%	4%	-6%[59 µM]	?
CC(=NNC(=O)CCC(=O)Nc1ccccc1Cl)c1ccco1	-7%	.	29%	0%	.	.
Fc1ccc2cc(-c3ccccc3)ncc2c1	-3%	.	32%	1%	.	.
Cc1ccc(S(=O)(=O)NCCC(=O)NC2CCCCC2C)cc1 (centres undefined)	-15%	.	36%	-2%	8%[12.7 µM]	10%
CC1(C)Cc2sc3c(=O)[nH]c(=S)[nH]c3c2CO1	?	28µM*	24%	1%	.	?
CCc1ccc(C(C)NC(=O)c2ccc(F)cc2)cc1 (centres undefined)	12%	-5%	51%	-1%	15%	-5%
O=C(Nc1ccccc1)c1cccnc1N1CCCC1	-12%	9%	8%	5%	-7%	5%
COc1ccccc1CNC(=O)CN1C(=O)CCc2cc(S(=O)(=O)N3CCOCC3)ccc21	-9%	.	42%	6%	47%[59 µM]	-4%
CCOc1ccccc1C(=O)NCC(=O)NCC(C)(C)N1CCOCC1	-9%	.	33%	0%	40%[12.7 µM]	0%
CC(C)c1ccc(S(=O)(=O)c2cnc(SCC(=O)Nc3cccc(C(F)(F)F)c3)nc2N)cc1	-10%	.	22%	2%	-4%[59 µM]	-1%
CC(=O)N1c2ccc(S(=O)(=O)N(C)CC(=O)NC(C)c3ccccc3)cc2CC1C (centres undefined)	-27%	2%	32%	1%	24%	-12%
Cc1ccc2nsnc2c1S(=O)(=O)Nc1cccc2cccnc12	?	0%	.	22%	.	.
COC(=O)C1=C(C)N(Cc2ccccc2)C(=NCC2CC2)N[C@H]1c1ccc(Br)cc1	.	56µM*	.	.	.	?
COc1ccc(C(CNC(=O)C(CCSC)NC(=O)c2ccccc2OC)N2CCCCC2)cc1 (centres undefined)	-22%	7%	5%	6%	32µM*	-26%
CCN(CC)c1ccc(CNc2nc3ccccc3n2CCN2CCCCC2)cc1	40µM*	3%	?	10%	25µM*	14µM*
CCN(CC(=O)Nc1cccc(S(=O)(=O)N(C)c2ccccc2)c1)Cc1cccs1	-6%	.	21%	-2%	10%[59 µM]	-32%

High-throughput results deposited in PubChem by National Center for Advancing Translational Sciences (NCATS).
